For 38 molecules, Potency, outcome and activity change, negative = cytotoxicity results are on record in PubChem BioAssay (NCATS).

The structures appear in SMILES notation. Results filed as inconclusive are left out. Where a call stands in place of a potency, no number is given. A number with no mark means an inactive call. Calls of active or inactive are those of the source. Calls come from the whole dose curve.
Potency is the fitted concentration of half-maximal effect.

One assay in a line: Primary qHTS for Huh7 cytotoxicity: counterscreen for inhibitors of MERS-S pseudotyped particle cell entry (AID 1479147). Conditions: cell viability read-out; series mostly up to 57.1 µM.
`CCOC(=O)[C@H](CCc1ccccc1)N[C@@H](C)C(=O)N(CC(=O)O)C1Cc2ccccc2C1`: the Potency result was “inactive”.

Take `C=CCc1ccccc1OCC(O)CNC(C)C` (stereo unspecified): the Potency result was “inactive”.

With `CCOc1ccccc1O[C@H](c1ccccc1)[C@H]1CNCCO1`, the Potency entry is “inactive”.

Regarding `C=C1c2cccc(O)c2C(O)=C2C(=O)[C@]3(O)C(O)=C(C(N)=O)C(=O)[C@@H](N(C)C)[C@@H]3[C@@H](O)[C@H]12`, the Potency entry is “inactive”.

For `CCOC(=O)c1cc(=O)c2c(OCC(COc3cccc4oc(C(=O)OCC)cc(=O)c34)OC(=O)[C@@H](N)CCCCN)cccc2o1`, the Potency entry was “inactive”.

Turning to `CCOc1ccc(Cc2nccc3cc(OCC)c(OCC)cc23)cc1OCC`, the Potency was 12.6 µM (active).

For `CCCCCCOC(=O)NC(=N)c1ccc(NCc2nc3cc(C(=O)N(CCC(=O)OCC)c4ccccn4)ccc3n2C)cc1`, the Potency entry was “inactive”.

For `C/C=C/C(=O)N(CC)c1ccccc1C`, the Potency result was “inactive”.

For `CC(=O)OCC(=O)NCCCOc1cccc(CN2CCCCC2)c1`, the Potency entry was “inactive”.

Consider `O=c1[nH]c(=O)n([C@H]2C[C@H](O)[C@@H](CO)O2)cc1C(F)(F)F`, for which the Potency result was “inactive”.

As to `Nc1ccn(C2CO[C@H](CO)O2)c(=O)n1` (stereo partly specified), the Potency result was “inactive”.

Consider `CCc1oc2ccccc2c1C(=O)c1cc(Br)c(O)c(Br)c1`, for which the Potency entry is “inactive”.

For `NC(=O)Cc1cccc(C(=O)c2ccccc2)c1N`, the Potency result was “inactive”.

Regarding `CCCCN1CCCC[C@H]1C(=O)Nc1c(C)cccc1C`, the Potency entry was “inactive”.

Regarding `CCCC(=O)OC[C@@H](OC(=O)CCC)[C@@H](OC(=O)CCC)[C@H](Cn1c2nc(=O)[nH]c(=O)c-2nc2cc(C)c(C)cc21)OC(=O)CCC`, the Potency entry was “inactive”.

In the case of `O=c1[nH]c(=O)c2[nH]c(=O)[nH]c2[nH]1`, the outcome is “inactive [at 11.4 µM]”.

For `OC(CCN1CCCCC1)(c1ccccc1)c1ccccc1`, the Potency result is “inactive”.

`CCN(CC)CCOc1ccccc1C(=O)CCc1ccccc1`: the Potency result was “inactive”.

For `CCOC(=O)c1ccc(OC(=O)CCCCCN=C(N)N)cc1`, the Potency result is “inactive”.

As to `CCOc1ccccc1C(N)=O`, the Potency result was “inactive”.

Regarding `CCN1C(=O)c2ccccc2C1Nc1ccc(OCCN2CCCCC2)cc1` (stereo unspecified), the Potency result was “inactive”.

In the case of `C#CC1(O)CC[C@H]2[C@@H]3CCC4=CCCC[C@@H]4[C@H]3CC[C@@]21C` (stereo partly specified), the Potency result was “inactive”.

Turning to `COC1=C(OC)C(=O)C(CCCCCCCCCCO)=C(C)C1=O`, the Potency result is “inactive”.

With `O=C(O)c1ccccc1Nc1cc(Cl)ccc1C(=O)O`, the Potency result was “inactive”.

Consider `COc1ccc2cc3[n+](cc2c1OC)CCc1cc2c(cc1-3)OCO2`, for which the Potency entry is “inactive”.

Regarding `CCC1NC(=O)c2cc(S(N)(=O)=O)c(Cl)cc2N1` (stereo unspecified), the Potency entry was “inactive”.

Consider `O=S(=O)(c1cccc2cnccc12)N1CCCNCC1`, for which the Potency result is “inactive”.

On to `CCOC(CN1CCN(CC(C)C(=O)c2ccccc2)CC1)c1ccccc1` (stereo unspecified), for which the Potency result was “inactive”.

On to `NS(=O)(=O)c1cc2c(cc1Cl)CN(C1CCCCC1)C2=O`, for which the Potency result was “inactive”.

For the molecule `O=C(OCC(O)CO)c1ccccc1Nc1ccnc2cc(Cl)ccc12` (stereo unspecified), the Potency entry is “inactive”.

Take `CCCCCCCCCCCCCCCCC(C(=O)O)C(O)(CC(=O)O)C(=O)O` (stereo unspecified): the Potency result was “inactive”.

As for `Cc1c(-c2ccccc2)oc2c(C(=O)OCCN3CCCCC3)cccc2c1=O`, the Potency entry is “inactive”.

Turning to `Cc1ccc(/C(=C\CN2CCCC2)c2ccccn2)cc1`, the Potency entry is “inactive”.

For the molecule `CCOc1ccc(C(=O)OCCN(CC)CC)cc1`, the Potency result is “inactive”.

Take `CCN[C@@H]1C[C@H](N)[C@@H](OC2OC(CN)=CCC2N)[C@H](O)[C@H]1O[C@H]1OC[C@](C)(O)[C@H](NC)[C@H]1O` (stereo partly specified): the activity change, negative = cytotoxicity is -16.5% [at 0.573 µM].

For `CN(C)CC[C@@H](c1ccc(Cl)cc1)c1ccccn1`, the Potency entry was “inactive”.

Turning to `CC(Oc1c(Cl)cccc1Cl)C1=NCCN1` (stereo unspecified), the Potency result was “inactive”.

For the molecule `Cn1cc(C(=O)[C@@H]2CCc3nc[nH]c3C2)c2ccccc21`, the Potency result is “inactive”.

Another assay in a line: Primary qHTS for inhibitors of MERS-S pseudo-typed particle cell entry (AID 1479149). Note: nearly all actives have a fitted effect of over 60% in size. Conditions: MERS-S pseudotyped particle entry, luciferase; series mostly up to 57.1 µM.
With `CCOC(=O)[C@H](CCc1ccccc1)N[C@@H](C)C(=O)N(CC(=O)O)C1Cc2ccccc2C1`, the Potency entry is “inactive”.

`C=CCc1ccccc1OCC(O)CNC(C)C` (stereo unspecified): the Potency entry was “inactive”.

Take `CCOc1ccccc1O[C@H](c1ccccc1)[C@H]1CNCCO1`: the Potency entry was “inactive”.

As for `C=C1c2cccc(O)c2C(O)=C2C(=O)[C@]3(O)C(O)=C(C(N)=O)C(=O)[C@@H](N(C)C)[C@@H]3[C@@H](O)[C@H]12`, the Potency entry is “inactive”.

As for `CCOC(=O)c1cc(=O)c2c(OCC(COc3cccc4oc(C(=O)OCC)cc(=O)c34)OC(=O)[C@@H](N)CCCCN)cccc2o1`, the Potency entry is “inactive”.

`CCOc1ccc(Cc2nccc3cc(OCC)c(OCC)cc23)cc1OCC`: the Potency was 3.55 µM (active).

For `CCCCCCOC(=O)NC(=N)c1ccc(NCc2nc3cc(C(=O)N(CCC(=O)OCC)c4ccccn4)ccc3n2C)cc1`, the Potency is 10 µM (active).

For the molecule `C/C=C/C(=O)N(CC)c1ccccc1C`, the Potency result was “inactive”.

Take `CC(=O)OCC(=O)NCCCOc1cccc(CN2CCCCC2)c1`: the Potency entry is “inactive”.

Regarding `O=c1[nH]c(=O)n([C@H]2C[C@H](O)[C@@H](CO)O2)cc1C(F)(F)F`, the Potency was 10 µM (active).

For `Nc1ccn(C2CO[C@H](CO)O2)c(=O)n1` (stereo partly specified), the Potency result was “inactive”.

With `CCc1oc2ccccc2c1C(=O)c1cc(Br)c(O)c(Br)c1`, the Potency entry was “inactive”.

In the case of `NC(=O)Cc1cccc(C(=O)c2ccccc2)c1N`, the Potency result was “inactive”.

As for `CCCCN1CCCC[C@H]1C(=O)Nc1c(C)cccc1C`, the Potency result is “inactive”.

With `CCCC(=O)OC[C@@H](OC(=O)CCC)[C@@H](OC(=O)CCC)[C@H](Cn1c2nc(=O)[nH]c(=O)c-2nc2cc(C)c(C)cc21)OC(=O)CCC`, the Potency result was “inactive”.

Turning to `O=c1[nH]c(=O)c2[nH]c(=O)[nH]c2[nH]1`, the outcome was “inactive [at 11.4 µM]”.

`OC(CCN1CCCCC1)(c1ccccc1)c1ccccc1`: the Potency entry is “inactive”.

As to `CCN(CC)CCOc1ccccc1C(=O)CCc1ccccc1`, the Potency entry was “inactive”.

With `CCOC(=O)c1ccc(OC(=O)CCCCCN=C(N)N)cc1`, the Potency result is “inactive”.

`CCOc1ccccc1C(N)=O`: the Potency result is “inactive”.

In the case of `CCN1C(=O)c2ccccc2C1Nc1ccc(OCCN2CCCCC2)cc1` (stereo unspecified), the Potency entry is “inactive”.

For the molecule `C#CC1(O)CC[C@H]2[C@@H]3CCC4=CCCC[C@@H]4[C@H]3CC[C@@]21C` (stereo partly specified), the Potency result is “inactive”.

As for `COC1=C(OC)C(=O)C(CCCCCCCCCCO)=C(C)C1=O`, the Potency entry was “inactive”.

In the case of `O=C(O)c1ccccc1Nc1cc(Cl)ccc1C(=O)O`, the Potency entry is “inactive”.

For `COc1ccc2cc3[n+](cc2c1OC)CCc1cc2c(cc1-3)OCO2`, the Potency is 12.6 µM (active).

For `CCC1NC(=O)c2cc(S(N)(=O)=O)c(Cl)cc2N1` (stereo unspecified), the Potency result is “inactive”.

Take `O=S(=O)(c1cccc2cnccc12)N1CCCNCC1`: the Potency entry was “inactive”.

With `CCOC(CN1CCN(CC(C)C(=O)c2ccccc2)CC1)c1ccccc1` (stereo unspecified), the Potency entry was “inactive”.

For the molecule `NS(=O)(=O)c1cc2c(cc1Cl)CN(C1CCCCC1)C2=O`, the Potency entry is “inactive”.

Consider `O=C(OCC(O)CO)c1ccccc1Nc1ccnc2cc(Cl)ccc12` (stereo unspecified), for which the Potency result was “inactive”.

In the case of `CCCCCCCCCCCCCCCCC(C(=O)O)C(O)(CC(=O)O)C(=O)O` (stereo unspecified), the Potency result is “inactive”.

For the molecule `Cc1c(-c2ccccc2)oc2c(C(=O)OCCN3CCCCC3)cccc2c1=O`, the Potency entry was “inactive”.

As to `Cc1ccc(/C(=C\CN2CCCC2)c2ccccn2)cc1`, the Potency result was “inactive”.

In the case of `CCOc1ccc(C(=O)OCCN(CC)CC)cc1`, the Potency result was “inactive”.

For the molecule `CCN[C@@H]1C[C@H](N)[C@@H](OC2OC(CN)=CCC2N)[C@H](O)[C@H]1O[C@H]1OC[C@](C)(O)[C@H](NC)[C@H]1O` (stereo partly specified), the outcome is “inactive [at 0.573 µM]”.

For the molecule `CN(C)CC[C@@H](c1ccc(Cl)cc1)c1ccccn1`, the Potency entry is “inactive”.

`CC(Oc1c(Cl)cccc1Cl)C1=NCCN1` (stereo unspecified): the Potency entry was “inactive”.

Consider `Cn1cc(C(=O)[C@@H]2CCc3nc[nH]c3C2)c2ccccc21`, for which the Potency entry is “inactive”.
